Assay results as given in PubChem BioAssay (NCI).
The panel holds about 79,000 compounds, 15% with a hit somewhere; the sample as a whole holds those more often. A number with no mark means an inactive call. Activity calls are given as the source filed them. Rule as the data show it: active = growth inhibition above about 70%; inactive = the rest.

Experiments:
[1] = NCI Yeast Anticancer Drug Screen. Data for the rad50 strain (AID 155);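 also: 0% = growth of vehicle-only cultures of the same strain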; conditions: S. cerevisiae rad50 strain growth inhibition; at 50.0 µM; active compounds read high
Method in brief: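 Vehicle-treated cultures provide the reference for the growth inhibition reported for compound-exposed, repair-deficient yeast.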

[2] = NCI Yeast Anticancer Drug Screen. Data for the mec2-1 strain (AID 157); conditions: S. cerevisiae mec2-1 strain, at 50.0 µM, active compounds read high
Method in brief: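 Yeast mec2-1 mutant treated with compound. Readout: growth inhibition vs vehicle controls.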

[3] = NCI Yeast Anticancer Drug Screen. Data for the sgs1 mgt1 strain (AID 161);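 also: 0% = growth of cultures given vehicle only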; conditions: S. cerevisiae sgs1 mgt1 strain, at 50.0 µM, active compounds read high
Method in brief: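 Read-out: growth inhibition vs vehicle controls. Cells: mutant yeast strain deficient in DNA damage repair.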

[4] = NCI Yeast Anticancer Drug Screen. Data for the cln2 rad14 strain (AID 165);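 also: 0% = growth equal to vehicle treated cultures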; conditions: S. cerevisiae cln2 rad14 strain, at 50.0 µM, active compounds read high
Method in brief: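 cln2 rad14 yeast strain; compound exposure; growth inhibition read vs vehicle controls.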

[5] = NCI Yeast Anticancer Drug Screen. Data for the bub3 strain (AID 167); conditions: S. cerevisiae bub3 mutant strain, at 50.0 µM, active compounds read high
Method in brief: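 Mutant yeast screening strain plus compound; vehicle-treated cultures serve as the 0% inhibition reference.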

[6] = NCI Yeast Anticancer Drug Screen. Data for the mlh1 rad18 strain (AID 175); conditions: S. cerevisiae mlh1 rad18 strain growth inhibition; at 50.0 µM; active compounds read high
Method in brief: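 Yeast w/ defined DNA-repair lesions; compound exposure; growth vs vehicle controls → % inhibition.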

SMILES | growth inhibition [1] | growth inhibition [2] | growth inhibition [3] | growth inhibition [4] | growth inhibition [5] | growth inhibition [6]
C[C@]12CC[C@H](OC(=O)Cc3ccc(N(CCCl)CCCl)cc3)CC1CC[C@@H]1C2CC[C@]2(C)NC(=O)CCC12 (stereo not given in full) | 0.1% | -5.65% | 15.9% | 15.2% | 3.65% | 18.1%
Cn1c(O)c(N=NC(N)=S)c(=O)n(C)c1=O | 30.6% | 20.4% | 8.95% | -20.4% | -20.3% | 14.6%
CC1=CC2OC3CC4OC(=O)/C=C/C=C/C(=O)OCC/C(C)=C/C(=O)OCC2(CC1O)C4(C)C31CO1 (stereo not given) | 92.3% (active) | 93.6% (active) | 93% (active) | 91.7% (active) | 91.8% (active) | 90.9% (active)
CO[C@@]12[C@@H]3N[C@@H]3CN1C1=C(C(=O)C(Nc3ccc(O)cc3C)=C(C)C1=O)[C@@H]2COC(N)=O | 61% | 29.1% | 20% | 44.4% | -14.6% | 71% (active)
CC(=O)O[C@@]12CO[C@@H]1CC(O)[C@@]1(C)C(=O)[C@H](O)C3=C(C)C(O)C[C@@](O)(C(OC(=O)c4ccccc4)C12)C3(C)C (stereo not given in full) | -12.8% | -28.4% | -12.3% | -5.9% | -29.4% | -8.65%
O=NNc1ccc(C(F)(F)F)cn1 | -7.95% | -6.95% | -17.9% | -5.75% | -17.4% | -15.2%
CN1[C@@H](CC(=O)c2ccccc2)CCC[C@H]1CC(=O)c1ccccc1 | 21.2% | 5.4% | 42.5% | 37.3% | 28.2% | 1.25%
CN(C)CCN1C(=O)CN=C(c2ccccc2Cl)c2cc(Cl)ccc21 | 15.8% | 12.2% | 27% | 2.75% | 0.2% | 27.6%
COc1ccc2[se]c(C)nc2c1 | -26.2% | -35.1% | 5.3% | -2.6% | -17.3% | -18.6%
N.N.N.N.O=C([O-])C(Cl)Cl.O=C([O-])C(Cl)Cl.[Co+3].[O-][Cl+3]([O-])([O-])[O-] | -10.1% | -13.2% | -23.1% | -15.2% | -6.1% | -13.6%
CNCCc1ccccc1 | 26% | 6.05% | 14.3% | 14.6% | -33.8% | -3.05%
O=P(O)(O)CCc1ccccc1 | -3.85% | 1.5% | -5.2% | -15.8% | -2.7% | 7.7%
CCCCN(CCCC)CC(O)c1cc(Cl)c(Cl)cc1C (stereo not given) | 10.5% | -13.2% | 35.1% | -1.3% | 27.4% | 25.3%
O=P(O)(O)CCP(=O)(O)O | -14.5% | 17.9% | -13.4% | 21.8% | -13.7% | -13.7%
CCc1cc[c]([Sb](=[O])([OH])[OH])cc1 | 3.5% | -7.15% | 9.1% | 22.5% | 4.1% | 3.2%
CCC(=O)OC1(c2ccccc2)CCN(CCC(=O)c2ccccc2)CC1C (stereo not given) | 48.6% | 36.6% | 47.8% | 38.6% | 27.1% | 37.3%
NC(Cc1cccc(NP(=S)(NCCO)N2CC2)c1)C(=O)O (stereo not given) | -4.95% | 15.1% | 12.8% | -10.9% | 13.1% | 4.35%
CC1=CC2OC3CC4OC(=O)/C=C/C=C/C(C(C)O)OCC/C(C)=C/C(=O)OCC2(CC1)C4(C)C31CO1 (stereo not given) | 92% (active) | 94.1% (active) | 93.3% (active) | 92.2% (active) | 92.6% (active) | 90.7% (active)
O=[N+]([O-])c1cc(S(=O)(=O)F)cc(Cl)c1O | -10.2% | 1.6% | 2.25% | -3.7% | -2.75% | 8.45%
Cc1ccc(Oc2ccc3c(c2)CN(C)CC3)cc1 | 93.8% (active) | 90.5% (active) | 96.8% (active) | 74.5% (active) | 96.6% (active) | 95.7% (active)

SMILES | growth inhibition [1] | growth inhibition [2] | growth inhibition [3] | growth inhibition [4] | growth inhibition [5] | growth inhibition [6]
ClCc1ccccc1 | 40% | 8.8% | 4.9% | -19.7% | 30.6% | 22.5%
O=C1C(=C([O-])c2ccccc2)C(=O)c2ccccc21.O=C1C(=C([O-])c2ccccc2)C(=O)c2ccccc21.[Fe+2] | 19.4% | 28.9% | 14.6% | 22.2% | 28.1% | 15.8%
c1ccc(-c2cc(-c3ccccc3)c(OOc3c(-c4ccccc4)cc(-c4ccccc4)cc3-c3ccccc3)c(-c3ccccc3)c2)cc1 | -6.7% | -0.7% | -0.95% | -27.9% | -10% | 16.6%
O=c1oc2ccccc2c(O)c1C(c1ccc2c(c1)OCO2)c1c(O)c2ccccc2oc1=O | -5.8% | -4.75% | 34.7% | 7% | 3.65% | 28.4%
CN(C)C(=O)Oc1ccc([N+](=O)[O-])cc1OC(=O)N(C)C | 2.4% | -5.25% | 0.8% | -8.65% | 9.95% | -4.05%
Nc1ccc2c(c1)Oc1ccc(N)cc1O2 | -22.8% | 1.2% | 0.7% | 15.1% | -6.2% | 5.15%
CC(C)CC1C(=O)NCCC(NC(=O)C(N)Cc2ccc(O)cc2)C(=O)NC(Cc2ccccc2)C(=O)NC(Cc2ccccc2)NC1=O (stereo not given) | -1.2% | -14.2% | -23.9% | 3.9% | -10.8% | -28.1%
Clc1cccc2nncc(N3CC3)c12 | 2% | 23.6% | -17.2% | -6.2% | -9.05% | 9.25%
NCC(O)CSP(=O)(O)O (stereo not given) | -10.9% | -9.85% | -18.9% | 24.5% | -3.8% | -0.6%
CCOP(=O)(OCC)Oc1c(Cl)c(Cl)c(O)c(Cl)c1Cl | -23.1% | -15.7% | 4.2% | -17.6% | 6.4% | -8.5%
O=[N+]([O-])c1ccc(-n2nc3ccc4c(no[n+]4[O-])c3n2)cc1 | -21.6% | 23.5% | 20.1% | 16.6% | -15.6% | -25.6%
COC(=O)C1C(O)CC2CCC1[N+]2(C)C (stereo not given) | 3.3% | 5.8% | 12.4% | 2.05% | 36.9% | -6.8%
CCCCCCC(Cn1ccnc1)c1ccc(Br)cc1 (stereo not given) | 98.2% (active) | 98.8% (active) | 95.8% (active) | 98.3% (active) | 99.5% (active) | 91.7% (active)
CCCCCCCCCCCCCC(=O)O.[Pb] | -4.8% | 7.35% | -5.9% | -0.65% | -12.7% | 5%
Cc1ccc(-c2cc(C)n(C)[n+]2C)cc1 | 8.05% | 7.05% | 8.7% | -20.9% | 9.6% | -3.05%
CCN1CCOC(O)(c2cc(Cl)cc(Cl)c2Cl)C1 (stereo not given) | 17.4% | -11.2% | 8.9% | -24.7% | 26.1% | 14.8%
CC(N)C(=O)c1ccccc1 (stereo not given) | -2.75% | 5.2% | 6.9% | -38.2% | 15.3% | 1.25%
Oc1ccccc1C=NCCN=Cc1ccccc1O.[Cu] | 15.4% | -25.9% | -4.75% | -36.4% | 3.55% | -7.7%
CCC(=O)[O][Sn]([CH3])([CH3])[O][Sn]([CH3])([CH3])[O]C(=O)CC | -2.55% | 18.1% | -28.8% | 11.8% | -16.9% | 3.25%
CS/C([S-])=N/N=C\c1ccccn1.CS/C([S-])=N/N=C\c1ccccn1.[Ni+2] | 14.7% | -6.75% | 17.2% | -35.4% | 2.45% | -0.45%
